Experimental data reported in PubChem BioAssay (NCATS).
Results filed as inconclusive are left out. Activity calls are given as the source filed them. Calls come from the whole dose curve; as a rule, active = well fitted inhibition curve with a large enough effect; inconclusive = small, poorly fitted or top-dose-only effect; inactive = flat fitted curve, though single readings scatter.

Experiments:
Test in all cases: qHTS profiling for inhibitors of Plasmodium falciparum proliferation (AID 504749); note: nearly all actives have a fitted effect of over 60% in size
Conditions in all cases: P. falciparum in erythrocytes, SYBR Green DNA, 72 h; series mostly up to 28.7 µM
CP260 = tested on: CP260
Method in brief: (§1)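 SYBR Green fluorescence (ex 485 nm, em 535 nm) reports parasite DNA after 72 h compound exposure of infected red cells at 0.3% parasitemia, 2.5% hematocrit; signal normalized to 0.29 uM artemisinin and vehicle wells.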

CP262 = tested on: CP262
Method in brief: as §1

CP265 = tested on: CP265
Method in brief: as §1

CP266 = tested on: CP266
Method in brief: as §1

CP268 = tested on: CP268
Method in brief: as §1

CP269 = tested on: CP269
Method in brief: as §1

CP286 = tested on: CP286
Method in brief: as §1

CP297 = tested on: CP297
Method in brief: as §1

CP305 = tested on: CP305
Method in brief: as §1

CP315 = tested on: CP315
Method in brief: as §1

CP325 = tested on: CP325
Method in brief: as §1

CP329 = tested on: CP329
Method in brief: as §1

CP335 = tested on: CP335
Method in brief: as §1

DFO2036 = tested on: DFO2036
Method in brief: as §1

DIV14 = tested on: DIV14
Method in brief: as §1

DIV17 = tested on: DIV17
Method in brief: as §1

DIV30 = tested on: DIV30
Method in brief: as §1

Dd2 = tested on: Dd2
Method in brief: as §1

ECU = tested on: ECU
Method in brief: as §1

CP291 = tested on: CP291
Method in brief: as §1

Measured: Potency
Potency is the fitted concentration of half-maximal effect.

CCCCCCCC(=O)O
not listed: CP291
inactive: all other assays above

O=C(COc1ccc(Cl)cc1)OCCNC12CC3CC(CC(C3)C1)C2
not listed: CP297 | DIV30
inactive: all other assays above

COC(=O)CCC(=O)CN
not listed: CP266 | DIV14
inactive: all other assays above

CCN(CC)Cc1cc(Nc2ccnc3cc(Cl)ccc23)ccc1O
active: CP260 20 nM | CP262 72.1 nM | CP265 20 nM | CP266 102 nM | CP268 51 nM | CP269 45.5 nM | CP286 31.6 nM | CP291 45.5 nM | CP297 90.7 nM | CP305 40.5 nM | CP315 287 nM | CP325 57.3 nM | CP329 90.7 nM | CP335 40.5 nM | DFO2036 56.2 nM | DIV14 80.9 nM | DIV17 114 nM | DIV30 181 nM | Dd2 56.2 nM | ECU 31.6 nM

Nc1ncnc2c1ncn2[C@@H]1O[C@H](COP(=O)(O)OP(=O)(O)OP(=O)(O)O)[C@@H](O)[C@H]1O
not listed: CP266
inactive: all other assays above

CC1=C(/C=C/C(C)=C/C=C/C(C)=C/C=C/C=C(C)/C=C/C=C(C)/C=C/C2=C(C)C(=O)CCC2(C)C)C(C)(C)CCC1=O
not listed: DIV14
inactive: all other assays above

CCOC(C)=O
inactive: all assays above

CC(=O)Oc1c(C)cc(OCC(O)CNC(C)C)c(C)c1C (centres undefined)
inactive: all assays above

CCOc1ccc(N=Nc2ccc(N)cc2N)cc1
not listed: DIV14 | DIV17 | ECU
inactive: all other assays above

C[C@]12O[C@H](C[C@]1(O)CO)n1c3ccccc3c3c4c(c5c6ccccc6n2c5c31)CNC4=O
active: CP260 224 nM | CP262 426 nM | CP265 447 nM | CP266 675 nM | CP268 536 nM | CP269 269 nM | CP286 224 nM | CP291 338 nM | CP297 379 nM | CP305 601 nM | CP315 426 nM | CP325 536 nM | CP329 426 nM | CP335 239 nM | DFO2036 316 nM | DIV14 120 nM | DIV17 135 nM | DIV30 269 nM | Dd2 355 nM | ECU 398 nM

COC(C(=O)C(O)C(C)O)C1Cc2cc3cc(OC4CC(OC5CC(O)C(O)C(C)O5)C(O)C(C)O4)c(C)c(O)c3c(O)c2C(=O)C1OC1CC(OC2CC(OC3CC(C)(O)C(O)C(C)O3)C(O)C(C)O2)C(O)C(C)O1 (centres undefined)
active: CP260 126 nM | CP262 2130 nM | CP265 355 nM | CP266 2130 nM | CP268 1690 nM | CP269 1900 nM | CP286 126 nM | CP291 1690 nM | CP297 2390 nM | CP305 1510 nM | CP315 3790 nM | CP325 3010 nM | CP329 2130 nM | CP335 379 nM | DFO2036 141 nM | DIV14 1510 nM | DIV17 1510 nM | DIV30 3010 nM | Dd2 100 nM | ECU 178 nM

CCCC(=O)Nc1ncnc2c1ncn2C1OC2COP(=O)(O)OC2C1OC(=O)CCC (centres undefined)
inactive: all assays above

NC(=O)c1ncn(C2OC(CO)C(O)C2O)n1 (centres undefined)
not listed: CP291
inactive: all other assays above

CC1=C(/C=C/C(C)=C/C=C/C(C)=C/C=C/C=C(C)/C=C/C=C(C)/C=C/C2=C(C)CCCC2(C)C)C(C)(C)CCC1
not listed: CP266
inactive: all other assays above

O=S(=O)(O)O
not listed: CP266
inactive: all other assays above

CCN(CC)CCOc1ccc(-c2nc3cc(Cl)ccc3s2)cc1
active: DIV17 15100 nM
not listed: CP260 | CP268 | CP286 | CP335 | DFO2036 | DIV14 | Dd2 | ECU
inactive: all other assays above

CN1C(=O)CN2CCc3ccccc3C2c2cc(Cl)ccc21 (centres undefined)
active: DIV17 6010 nM
not listed: CP260 | DIV14 | DIV30 | ECU
inactive: all other assays above

O=C1CSC2(CCN(CCCN3c4ccccc4Sc4ccc(Cl)cc43)CC2)N1
active: CP291 13500 nM | DIV14 15100 nM | DIV17 15100 nM | DIV30 15100 nM
inactive: CP262

C#C[C@]1(O)CC[C@H]2[C@@H]3CCC4=CCCC[C@@H]4[C@H]3C(=C)C[C@@]21CC
not listed: CP265 | CP268 | CP286 | CP305 | CP335 | DFO2036 | ECU
inactive: all other assays above

CN=C(NC#N)Nc1ccc(C2=NNC(=O)C[C@@H]2C)cc1
inactive: CP260 | CP265 | CP286 | DFO2036 | Dd2 | ECU

CCCCC(CC)COC(=O)CC(C(=O)OCC(CC)CCCC)S(=O)(=O)O (centres undefined)
not listed: CP260 | CP265 | CP286 | DFO2036 | Dd2 | ECU
inactive: all other assays above

CCCCCCOc1ccc(C(=N)N(CCCC)CCCC)c2ccccc12
active: CP260 4470 nM | CP286 2820 nM | CP297 16900 nM | CP335 8490 nM | DIV14 12000 nM | DIV17 12000 nM | ECU 8910 nM

COC(=O)[C@H]1[C@H]2CC3c4[nH]c5ccccc5c4CCN3C[C@@H]2CC[C@@H]1O (some centres undefined)
inactive: CP260 | CP265 | CP286 | DFO2036 | Dd2 | ECU

O=C(Nc1cccc(C(F)(F)F)c1)c1cc(Br)cc(Br)c1O
active: CP291 12000 nM | CP315 15100 nM | DFO2036 10000 nM | DIV14 13500 nM | DIV17 13500 nM | DIV30 13500 nM | ECU 10000 nM

CCCCC(=O)O[C@]1(C(=O)CO)[C@H](C)C[C@H]2[C@@H]3CCC4=CC(=O)C=C[C@]4(C)[C@@]3(F)[C@@H](O)C[C@@]21C
not listed: CP260 | CP335 | DFO2036 | DIV14 | DIV17 | DIV30 | ECU
inactive: all other assays above

O=S(=O)(O)c1cc(O)c2c(N=Nc3ccc(Nc4ccccc4)c4c(S(=O)(=O)O)cccc34)cc(S(=O)(=O)O)cc2c1
inactive: CP268 | CP315 | CP325 | CP329 | CP335 | DIV30 | ECU

C=C1C(=CC=C2CCC[C@@]3(C)[C@@H]2CC[C@H]3[C@H](C)CCCC(C)C)C[C@@H](O)C[C@@H]1O
active: CP265 11200 nM | Dd2 10000 nM | ECU 10000 nM
not listed: CP260 | CP286 | CP335 | DFO2036 | DIV17
inactive: all other assays above

CCOC(=O)C1=CC2(CC)CCCN3CCc4c(n1c1ccccc41)C32 (centres undefined)
active: CP265 11200 nM | CP286 11200 nM | DFO2036 11200 nM | Dd2 12600 nM | ECU 11200 nM

CC(C)=O
not listed: CP265 | CP268
inactive: all other assays above

CC1=C(/C=C/C(C)=C/C=C/C(C)=C/CO)C(C)(C)CCC1
active: DIV14 12000 nM | DIV17 16900 nM | Dd2 14100 nM | ECU 10000 nM
inactive: CP262 | CP266 | CP268 | CP291 | CP297 | CP305 | CP315 | CP325 | CP329
